Results filed as inconclusive are left out. The source made the active and inactive calls. Unless noted, the call rests on the fitted dose curve; in most records, active means well fitted curve in the direction sought with a large enough effect; inconclusive means small, poorly fitted or top-dose-only effect, or another doubt; inactive means no such curve, though single readings can be large; an effect the other way counts as inactive or inconclusive.
Key:
[1] = Primary qHTS for inhibitors of nuclear receptor binding SET domain protein 2 (NSD2) in an isogenic RCH-ACV NSD2 p.E1099K mutant (9B) (AID 1645876); further: nearly all actives have a fitted effect of over 70% in size; further: potency means the concentration at half of the fitted maximal effect
[2] = Primary qHTS for inhibitors of nuclear receptor binding SET domain protein 2 (NSD2) in an RCH-ACV wild type WT cells (2C) (AID 1645877); further: nearly all actives have a fitted effect of over 70% in size; further: potency means the concentration at half of the fitted maximal effect
HaCat [3] = assay: Cytotoxic Profiling of Annotated Libraries Using Quantitative High-Throughput Screening (AID 1296008); details: Five cell lines viability, CellTiter-Glo ATP luminescence, 48-72 h; max response: stronger effect = lower value; further: nearly all actives have a fitted effect of over 60% in size; further: potency means the concentration at half of the fitted maximal effect; on max response: on the % scale 0 is the no-effect control and ±100 the full control effect
In short: (§1)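 Cytotoxicity was measured as CellTiter-Glo ATP luminescence, read after 10 min at room temperature. Compound treatment of the cells lasted 48 or 72 hr at 37 degrees Celsius in a qHTS format.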

HeLa = assay: Primary qHTS to identify gynecologic anti-cancer compounds using libraries of approved drugs and bioactive compounds (AID 1345084); details: Gynecologic cancer cell panel viability, ATPlite luminescence, 48 h; series mostly up to 57.5 µM; further: nearly all actives have a fitted effect of over 55% in size; further: potency means the concentration at half of the fitted maximal effect
In short: (§2)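 Five-point cytotoxicity, 48 h drug exposure at 37 C, 5% CO2, on cells seeded 16 h beforehand. ATP content read by ATPlite luminescence.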

SKOV3 = assay: as above; details: Gynecologic cancer cell panel viability, ATPlite luminescence, 48 h; series mostly up to 57.5 µM
In short: as §2

[4] = tested on: Zika virus NS2B-NS3 protease (unlinked complex); assay: Primary screen GU Rhodamine qHTS for Zika virus inhibitors: Unlinked NS2B-NS3 protease assay (AID 1347159); further: on the % scale 0 is the no-effect control and ±100 the full control effect; nearly all actives have a fitted effect of over 60% in size
In short: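 Noncovalent NS2B hydrophilic domain–NS3 protease domain complex (25 nM) preincubated 15 min at room temperature with compounds (up to 114 microM) in 10 mM Tris-HCl pH 8.0, 0.01% Tween 20; 1.5 microM Rhodamine110 substrate added, fluorescence change over 15 min fitted to Hill equation.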

[5] = Confirmatory qHTS for VERO E6 Cytotoxicity Assay: Counterscreen for SARS-CoV-2 CPE Assay (AID 1508605; calls by dose curve; further: on the % scale 0 is the no-effect control and ±100 the full control effect; nearly all actives have a fitted effect of over 60% in size)
[6] = biological target: Cytochrome P450 2D6 (Homo sapiens) (UniProt P10635); assay: Cytochrome P450 family 2 subfamily D member 6 (CYP2D6) small molecule antagonists: luciferase biochemical (cell-free) qHTS assay (AID 1645840; active means well fitted curve in the direction sought with a large enough effect in the repeat runs; an effect the other way counts as inactive or inconclusive; further: nearly all actives have a fitted effect of over 55% in size; further: potency means the concentration at half of the fitted maximal effect; on activity change, negative = inhibition: on the % scale 0 is the no-effect control and ±100 the full control effect)
In short: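 P450-Glo luminescent screen: recombinant CYP2D6 enzyme–proluciferin substrate mix preincubated with compound 10 min at room temperature, then NADPH regeneration added for 1 h at room temperature. Detection reagent added for 20 min; luciferin light read as relative luminescence units.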

CRL-7250 = normal cell line; assay: qHTS assay to identify novel small-molecules to repurpose for Merkel cell carcinoma treatment (AID 1296009); details: MCC and control cell lines, CellTiter-Glo viability, 72 h; series mostly up to 92 µM; further: nearly all actives have a fitted effect of over 60% in size
In short: (§3)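 72 hr, 37 degree celsius; NPC 8-pt / MIPE 11-pt dose response; compound pinned in DMSO; CellTiter-Glo, 10 min RT, luminescence; normalized to no-cell and DMSO controls.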

[7] = P-glycoprotein substrates identified in KB-3-1 adenocarcinoma cell line, qHTS therapeutic library screen (AID 1346986); further: nearly all actives have a fitted effect of over 60% in size
In short: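 Cells seeded 500/well in DMEM/10% FCS; compounds pinned in dose-response; 72 h incubation; CellTiter-Glo added, 5 min, luminescence. KB-8-5-11 run ±tariquidar to test reversal of P-gp resistance.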

[8] = P-glycoprotein substrates identified in KB-8-5-11 adenocarcinoma cell line, qHTS therapeutic library screen (AID 1346987); further: nearly all actives have a fitted effect of over 65% in size; further: potency means the concentration at half of the fitted maximal effect
In short: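 KB-8-5-11, a colchicine-selected P-gp-overexpressing KB-3-1 subline, was grown without colchicine for the assay. Cells were seeded at 500 cells/well, dosed in concentration-response and incubated 72 h at 37 degree C, 5% CO2. Viability was read by CellTiter-Glo luminescence.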

HEK293 = assay: Cytotoxic Profiling of Annotated Libraries Using Quantitative High-Throughput Screening (AID 1296008); details: Five cell lines viability, CellTiter-Glo ATP luminescence, 48-72 h; max response: stronger effect = lower value; further: nearly all actives have a fitted effect of over 60% in size; further: potency means the concentration at half of the fitted maximal effect; on max response: on the % scale 0 is the no-effect control and ±100 the full control effect
In short: as §1

KB-3-1 = assay: as above; details: Five cell lines viability, CellTiter-Glo ATP luminescence, 48-72 h; max response: stronger effect = lower value
In short: as §1

HACAT [9] = assay: qHTS assay to identify novel small-molecules to repurpose for Merkel cell carcinoma treatment (AID 1296009); details: MCC and control cell lines, CellTiter-Glo viability, 72 h; at 44.8 µM (top of the series) unless noted; further: nearly all actives have a fitted effect of over 60% in size
In short: as §3

NIH3T3 = assay: as above; details: MCC and control cell lines, CellTiter-Glo viability, 72 h; at 44.8 µM (top of the series) unless noted
In short: as §3

[10] = biological target: Catechol O-methyltransferase (Homo sapiens) (UniProt P21964); assay: Confirmatory Screen for Target Class Profiling of Small Molecule Inhibitors of Methyltransferases (AID 1745852; calls by dose curve; further: potency means the concentration at half of the fitted maximal effect); details: MTase-Glo luminescence, SAH detection, recombinant enzyme; measured here: COMT max response; stronger effect = lower value
[11] = biological target: Guanidinoacetate N-methyltransferase (Homo sapiens) (UniProt Q14353); assay: as above; details: activity change, negative = inhibition: at 57.3 µM (top of the series) unless noted
[12] = biological target: Nicotinamide N-methyltransferase (Homo sapiens) (UniProt P40261); assay: as above; details: MTase-Glo luminescence, SAH detection, recombinant enzyme; measured here: NNMT max response; stronger effect = lower value
[13] = biological target: Phenylethanolamine N-methyltransferase (Homo sapiens) (UniProt P11086); assay: as above; details: MTase-Glo luminescence, SAH detection, recombinant enzyme; measured here: PNMT max response; stronger effect = lower value
Chain of Phenylethanolamine N-methyltransferase (Homo sapiens) (P11086 whole entry, looked up): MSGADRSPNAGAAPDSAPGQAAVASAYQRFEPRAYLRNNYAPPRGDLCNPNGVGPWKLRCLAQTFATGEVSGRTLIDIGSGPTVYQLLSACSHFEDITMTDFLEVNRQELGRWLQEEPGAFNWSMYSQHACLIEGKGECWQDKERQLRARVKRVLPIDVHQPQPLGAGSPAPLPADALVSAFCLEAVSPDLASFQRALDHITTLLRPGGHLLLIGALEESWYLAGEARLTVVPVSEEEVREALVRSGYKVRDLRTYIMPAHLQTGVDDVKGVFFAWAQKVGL

Chain of Cytochrome P450 2D6 (Homo sapiens) (P10635 whole entry, looked up): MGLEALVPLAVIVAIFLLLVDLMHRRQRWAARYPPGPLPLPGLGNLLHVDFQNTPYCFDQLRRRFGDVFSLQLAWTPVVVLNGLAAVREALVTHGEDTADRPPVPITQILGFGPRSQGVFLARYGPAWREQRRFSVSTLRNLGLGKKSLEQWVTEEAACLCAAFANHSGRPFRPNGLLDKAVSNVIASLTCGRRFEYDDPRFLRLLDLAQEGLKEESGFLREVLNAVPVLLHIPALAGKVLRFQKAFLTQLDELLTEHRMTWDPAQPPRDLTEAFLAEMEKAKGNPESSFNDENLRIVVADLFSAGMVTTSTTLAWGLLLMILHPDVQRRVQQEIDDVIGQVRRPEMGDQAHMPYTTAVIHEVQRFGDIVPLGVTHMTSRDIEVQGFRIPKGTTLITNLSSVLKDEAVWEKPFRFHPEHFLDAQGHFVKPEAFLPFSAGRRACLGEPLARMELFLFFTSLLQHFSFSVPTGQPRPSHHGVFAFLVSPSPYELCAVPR
Chain of Catechol O-methyltransferase (Homo sapiens) (P21964 whole entry, looked up): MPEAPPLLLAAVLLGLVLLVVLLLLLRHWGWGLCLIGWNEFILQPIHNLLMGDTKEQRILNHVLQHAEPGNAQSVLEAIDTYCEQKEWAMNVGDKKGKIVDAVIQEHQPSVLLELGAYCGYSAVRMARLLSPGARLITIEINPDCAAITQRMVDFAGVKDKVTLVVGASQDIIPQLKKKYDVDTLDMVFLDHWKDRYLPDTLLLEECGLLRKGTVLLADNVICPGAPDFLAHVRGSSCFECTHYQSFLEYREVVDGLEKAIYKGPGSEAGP
Chain of Nicotinamide N-methyltransferase (Homo sapiens) (P40261 whole entry, looked up): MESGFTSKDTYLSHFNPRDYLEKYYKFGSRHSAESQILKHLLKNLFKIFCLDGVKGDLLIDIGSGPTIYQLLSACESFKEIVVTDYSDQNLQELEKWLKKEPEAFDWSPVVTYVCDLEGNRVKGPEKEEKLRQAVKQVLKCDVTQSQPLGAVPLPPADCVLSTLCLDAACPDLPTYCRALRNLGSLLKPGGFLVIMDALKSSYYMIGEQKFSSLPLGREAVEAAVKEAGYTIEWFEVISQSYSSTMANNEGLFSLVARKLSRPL

C=C1C(=O)O[C@@H]2[C@H]3C(=C)[C@@H](O)C[C@H]3C(=C)C[C@@H](O)[C@@H]12
inactive: max response (HaCat [3]) -4.6% | Potency (HeLa) | Potency (SKOV3)
active: Potency [1] 16.3 µM | Potency [2] 6.49 µM

COc1ccc(CCNCc2ccc(OC)c3ccccc23)cc1
inactive: Potency [4] | Potency [5] | Potency (HeLa) | Potency (SKOV3)
active: Potency [1] 14.5 µM | Potency [2] 16.3 µM

C[C@@H](CN1CCC2(CC1)C(=O)NCN2c1cccc(F)c1)NC(=O)c1ccc(Br)cc1
inactive: Potency [4] | Potency (CRL-7250) | Potency (HeLa)
active: Potency [6] 4.77 µM | Potency [1] 11.5 µM

COc1cc2c(cc1O)C1(C)CCC(O)C(C)(C)C1CC2=O (configuration not stated)
inactive: Potency [7] | Potency [8] | Potency [4] | Potency [1] | Potency [2] | max response (HEK293) -7.2% | outcome (HaCat [3]) | outcome (KB-3-1) | outcome (HACAT [9]) | outcome (NIH3T3) | Potency (HeLa) | Potency (SKOV3)

C/C=C(\C)C(O)C(C)/C=C(C)/C=C/C/C(C)=C/Cc1nc(OC)c(OC)c(O[C@@H]2O[C@@H](C)[C@H](O)[C@@H](O)[C@H]2O)c1C (some centres not stated)
inactive: Potency [8] | Potency [4] | outcome (HaCat [3]) | outcome (HACAT [9]) inactive [at 17.4 µM] | Potency (HeLa)
active: Potency [1] 3.55 µM | Potency [2] 3.99 µM | Potency (SKOV3) 3.16 µM

O=C1CN=C(c2cccc(Br)c2)c2oc3ccccc3c2N1
active: Potency [8] 14.6 µM | Potency [1] 9.16 µM | Potency [2] 6.49 µM
inactive: Potency [6] | Potency (CRL-7250)

C=C[C@H]1CN2CCC1C[C@H]2[C@H](O)c1ccnc2ccccc12 (some centres not stated)
inactive: Potency [8] | Potency [4] | Potency [1] | Potency [2] | max response (HaCat [3]) -26.7% | Potency (HeLa) | Potency (SKOV3)

O=C1CN=C(c2ccccc2Cl)c2cc(Br)ccc2N1
active: Potency [6] 13.5 µM | Potency [1] 23 µM | Potency [2] 12.9 µM
inactive: max response (HaCat [3]) -40.1% | outcome (NIH3T3)

C[C@H]1CCC[C@H](O)CCC/C=C/c2cc(O)cc(O)c2C(=O)O1
inactive: Potency (CRL-7250) | outcome (NIH3T3) | Potency (HeLa) | Potency (SKOV3)
-89%: activity [12]
active: Potency [1] 14.5 µM | Potency [2] 14.5 µM | Potency [11] 3.41 µM
-98.1%: activity [13]
-96.3%: activity [10]

C=C1CC[C@H]2[C@@H](/C=C(\C)C(=O)[C@@]3(OC(C)=O)C[C@H](C)[C@H](OC(=O)c4ccccc4)[C@@H]3[C@H]1OC(C)=O)C2(C)C
inactive: Potency [8] | max response (HaCat [3]) -1.11% | Potency (SKOV3)

CO[C@H]1C[C@H](O[C@H]2CC[C@]3(CO)[C@H]4CC[C@]5(C)[C@@H](C6=CC(=O)OC6)CC[C@]5(O)[C@@H]4CC[C@]3(O)C2)O[C@H](C)[C@H]1O
inactive: Potency [4]
active: Potency [8] 0.0224 µM | Potency [1] 0.0502 µM | Potency [2] 0.0796 µM | Potency (KB-3-1) 0.224 µM | Potency (HeLa) 0.199 µM | Potency (SKOV3) 0.158 µM

C/C=C(\C)C(=O)O[C@H]1CC2C(=C1C)[C@H]1OC(=O)[C@](C)(O)[C@]1(O)[C@H](OC(=O)CCC)C[C@@]2(C)OC(C)=O (some centres not stated)
inactive: Potency [8] | Potency (SKOV3)
active: Potency [1] 1 µM | Potency [2] 0.709 µM

From PubChem BioAssay (NCATS)
